# Results: PubChem BioAssay (Tox21)
# Records with an inconclusive call do not appear. Entries that show only a call come without a potency. The source made the active and inactive calls. The call rests on the fitted dose curve; in most records, active means well fitted cell-killing curve with a large enough effect in the repeat runs; inconclusive means weak or mixed curves, or effect the other way; inactive means flat fitted curve, though single readings scatter.
# Test: Human pregnane X receptor (PXR) small molecule agonists, qHTS cell viability counter screen (AID 1346977); further: nearly all actives have a fitted effect of over 50% in size
# Details: PXR-Luc HepG2 viability, CellTiter-Fluor, 24 h; series mostly up to 92.4 µM
# From the text: U.S. Tox21 Program National Center for Advancing Translational Sciences [NCATS] NIH Chemical Genomics Center [NCGC] U.S. Environmental Protection Agency [EPA] National Institutes of Environmental Health Sciences [NIEHS] National Toxicology Program [NTP] U.S. Food and Drug Administration [FDA] Tox21 Assay Overview: The human pregnane X receptor (hPXR) regulates the expression of several drug metabolizing enzymes and induction of these proteins is a major mechanism for developing drug resistance in cancer. One such key enzyme catalyzing the drug metabolism is cytochrome P450 3A4 (CYP3A4). Changes in CYP3A4 expression affect drug metabolism, thereby reducing the therapeutic efficacy and altering toxicological response to a drug and which finally causes adverse drug interaction. To screen Tox21 libraries for compounds that activate hPXR-mediated CYP3A4 gene expression, PXR-Luc HepG2 cells were used. Also cytotoxicity of the compounds was tested in parallel by measuring the cell viability using CellTiter-Fluor assay system in the same wells.
# Tox21 Assay Protocol Summary: PXR-Luc HepG2 cells were dispensed at 2,000 per well in 5uL of assay medium containing 5% charcoal-stripped FBS into white solid bottom 1536-well plates (Corning Life Sciences, Corning, NY) using a Multidrop Combi (Thermo Scientific, Waltham, MA) dispenser. The assay plates were incubated at 37 C and 5% CO2 for 5hr, and then 23nL of compounds dissolved in DMSO and positive control were transferred using a Pintool station (Wako, San Diego, CA). The assay plates were incubated at 37C and 5% CO2 for 24hr. For cytotoxicity read, after 23hr incubation at 37C, 1uL CellTiter-Fluor reagent (Promega Corporation, Madison, WI) was added to each well of the assay plates using Flying Reagent Dispenser (FRD, Aurora Discovery, San Diego, CA). After 1hr incubation at 37C and 5% CO2, the fluorescence signal was quantified using a ViewLux plate reader (PerkinElmer, Shelton, CT).
# Potency means the concentration at half of the fitted maximal effect.
SMILES,Potency,"activity change, negative = cytotoxicity"
CNN,inactive,–
O.O.O.O.O.O.O=S(=O)([O-])[O-].[Ni+2],inactive,–
CCC(OC(C)=O)C(CC(C)NC)(c1ccccc1)c1ccccc1 (stereo not given),27.5 µM (active),–
CC(Cc1ccccc1)N(C)Cc1ccco1 (stereo not given),inactive,–
N#Cc1ccc(N(CC(N)=O)CC(F)(F)F)cc1C(F)(F)F,inactive,–
CCC(C)Br (stereo not given),inactive,–
CCn1cc[n+](C)c1 (tested in a mixture with another compound),inactive,–
CC(=O)[O-].CC(=O)[O-].O.O.[Zn+2],inactive,–
CCN(CC)C(=O)N[C@@H]1C=C2c3cccc4[nH]cc(c34)C[C@@H]2N(C)C1,inactive,–
CC(=O)[O-].CC(=O)[O-].CC(=O)[O-].[Cr+3],inactive,–
CCOC(=O)Cc1ccccc1,inactive,–
CC#C[C@]1(O)CC[C@H]2[C@@H]3C[C@H](C)C4=CC(=O)CC[C@]4(C)[C@H]3CC[C@@]21C,inactive,–
O=[N+]([O-])c1cc(C(F)(F)F)c(Cl)c([N+](=O)[O-])c1Nc1ncc(C(F)(F)F)cc1Cl,17.2 µM (active),–
CC(=O)[O][Sn]([c]1ccccc1)([c]1ccccc1)[c]1ccccc1,0.306 µM (active),–
Clc1ccc(C(Cl)(Cl)Cl)cc1Cl,inactive,–
N#CSCc1ccccc1,inactive,–
CC(C)[C@@H](Nc1ccc(C(F)(F)F)cc1Cl)C(=O)OC(C#N)c1cccc(Oc2ccccc2)c1 (stereo not given in full),inactive,–
O=c1[nH]c2cc(Cl)ccc2n1C1CCNCC1,inactive,–
Nc1cc(Cl)ccc1Cl,inactive,–
CCC[CH2][Sn]([CH2]CCC)([CH2]CCC)[O][Sn]([CH2]CCC)([CH2]CCC)[CH2]CCC,0.533 µM (active),–

SMILES,Potency,"activity change, negative = cytotoxicity"
CC(C)=CCN1CC[C@@]2(C)c3cc(O)ccc3C[C@@H]1[C@@H]2C,17 µM (active),–
CC(Cc1ccc(O)cc1)NCC(O)c1cc(O)cc(O)c1 (stereo not given),inactive,–
[O-][Cl+3]([O-])([O-])O,inactive,–
O=[N+]([O-])C(Br)Br,inactive,–
ClCBr,inactive,–
O=S(=O)(NS(=O)(=O)C(F)(F)F)C(F)(F)F,60.9 µM (active),–
CN1[C@@H]2CC[C@H]1CC(O)C2 (stereo not given in full),inactive,–
O=C1C2(Cl)C3(Cl)C4(Cl)C(Cl)(Cl)C5(Cl)C3(Cl)C1(Cl)C5(Cl)C24Cl (stereo not given),42.6 µM (active),–
O=C(CCCCl)c1ccc(F)cc1,inactive,–
ClC(Cl)C(Cl)(Cl)Cl,inactive,–
COP(=S)(OC)Oc1ccc([N+](=O)[O-])c(C)c1,inactive,–
Oc1cccc(Cl)c1Cl,inactive,–
BrCCCBr,inactive,–
COP(=S)(NC(C)C)Oc1ccc(C)cc1[N+](=O)[O-] (stereo not given),inactive,–
O.O.O.O.O.O.O.O=S(=O)([O-])[O-].[Co+2],inactive,–
CN1C(=O)[C@@H](NC(=O)c2cc3ccccc3[nH]2)N=C(c2ccccc2)c2ccccc21,inactive,–
O=C(NC(=O)c1ccccc1Cl)Nc1ccc(OC(F)(F)F)cc1,inactive,–
CCO/N=C(\CC)C1=C(O)CC(c2c(C)cc(C)cc2C)CC1=O (stereo not given),inactive,–
O=C(O)[C@H](O)[C@@H](O)C(=O)O,inactive,–
Clc1c(Cl)c(Cl)c(Cl)c(Cl)c1Cl,–,0.664% [at 8.39 µM] (inactive)
